Measured values from PubChem BioAssay (NCI).
Values joined by “and” are separate entries in the source; they are usually repeats but may differ in a detail not shown here. Equal entries are not always repeated. About 83,000 compounds went through this panel and 20% of them were active in at least one assay; those are over-represented in the sample as a whole.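 48-hour exposure, single concentration, 96-well plates; percent growth endpoint where 0 means no net growth. Active: below 10.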 Active and inactive are the calls of the source.

Columns and labels:
Experiment in all cases: NCI-60 one-dose screen, 48 h (100 = growth as untreated, 0 = no growth, -100 = all killed)
Settings in all cases: 10 µM unless noted
[1] = test system: DU-145 prostate
[2] = test system: K-562 leukemia
[3] = test system: MALME-3M melanoma
[4] = test system: MDA-MB-231 breast
[5] = test system: RXF 393 renal
[6] = test system: SF-268 CNS
[7] = test system: SF-295 CNS
[8] = test system: SF-539 CNS
[9] = test system: M14 melanoma
[10] = test system: HCT-15 colon
[11] = test system: HT29 colon
[12] = test system: SNB-75 CNS
[13] = test system: SNB-19 CNS
[14] = test system: U251 CNS
[15] = test system: PC-3 prostate
[16] = test system: UACC-62 melanoma
[17] = test system: LOX IMVI melanoma
[18] = test system: SK-MEL-28 melanoma
[19] = test system: SK-MEL-5 melanoma
[20] = test system: UACC-257 melanoma

Measured: growth

c1ccc2c(c1)O[As](O[As]1Oc3ccccc3O1)O2
active: [2] 5.83% | [3] -7.18% | [8] -32.9% | [12] 1.6% | [14] 1.07%
inactive: [1] 60.6% | [4] 62% | [5] 42.4% | [6] 19.2% | [7] 99.3% | [9] 52.2% | [10] 29.9% | [11] 24.8% | [13] 82.9% | [15] 36.9% | [16] 43.8% | [17] 30.9% | [18] 44.4%

CC[C@@H](C)C(=O)O[C@H]1[C@H](O)[C@H]2[C@@H](CN3C[C@@H](C)CC[C@H]3[C@@]2(C)O)[C@@H]2C[C@]34O[C@]5(O)[C@@H](OC(=O)[C@@](C)(O)CC)CC[C@@]3(C)[C@@H]5[C@@H](OC(C)=O)[C@@H](OC(C)=O)[C@H]4[C@@]21O
inactive: [1] 107% | [2] 83.9% | [3] 103% | [4] 94.2% | [5] 94.5% | [6] 102% | [7] 97.2% | [8] 100% | [9] 95.6% | [10] 109% | [11] 112% | [12] 79.8% | [13] 100% | [14] 91.8% | [15] 75.8% | [19] 86.6% | [16] 96.1% | [17] 92.8% | [18] 105%

ClCc1ccc(Cl)c(Cl)c1
inactive: [1] 106% | [2] 107% | [3] 83% | [4] 108% | [6] 101% | [7] 94.4% | [8] 99.6% | [20] 98.3% | [9] 95.3% | [10] 98.6% | [11] 109% | [12] 104% | [13] 96.6% | [14] 100% | [15] 91.9% | [17] 104% | [18] 111%

Clc1ccc(COC(Cn2ccnc2)c2ccc(Cl)cc2Cl)c(Cl)c1 (stereo not given)
inactive: [1] 76.8% and 69.8% | [2] 25.5% and 13.7% | [3] 56.1% and 75.3% | [4] 49.5% and 66.9% | [5] 72.1% and 10.9% | [6] 70.2% and 77.8% | [7] 30.4% and 51.3% | [8] 80.4% and 70.1% | [20] 61.2% and 48% | [9] 29.2% | [11] 23.4% and 31% | [12] 78.6% and 90.2% | [13] 83.4% and 83.8% | [15] 40.9% and 39.3% | [16] 41.5% and 52.1% | [17] 34% and 47.6% | [18] 81.5%
39% (inactive) and 3.49% (active): [19]

OCCNC1CCCCC1
inactive: [1] 107% | [2] 101% | [3] 112% | [4] 114% | [5] 118% | [6] 102% | [7] 111% | [8] 103% | [20] 112% | [10] 98.7% | [11] 109% | [12] 96.3% | [13] 105% | [14] 106% | [15] 103% | [19] 103% | [16] 97.2% | [17] 104% | [18] 104%

O=C(O)C(F)F
inactive: [1] 107% | [2] 92.4% | [3] 102% | [4] 98.9% | [5] 97.1% | [6] 98.9% | [7] 101% | [8] 97.1% | [9] 107% | [10] 106% | [11] 100% | [12] 113% | [13] 111% | [14] 108% | [15] 105% | [19] 99.7% | [16] 102% | [17] 99% | [18] 116%

CC(C)CCC1C(=O)NC(=O)NC1=O
inactive: [1] 109% | [2] 109% | [3] 88.9% | [4] 97.3% | [5] 117% | [6] 96.2% | [7] 98.4% | [20] 95.5% | [9] 99.9% | [10] 101% | [11] 98.4% | [12] 104% | [13] 115% | [14] 97.6% | [19] 103% | [16] 96.7% | [17] 104% | [18] 101%

COC[C@H]1OC(=O)c2coc3c2[C@@]1(C)C1=C(C3=O)[C@@H]2CCC(=O)[C@@]2(C)C[C@H]1OC(C)=O
active: [12] -21% | [19] -16.9%
inactive: [1] 45.2% | [2] 70.7% | [3] 32.8% | [4] 67.8% | [5] 10.4% | [6] 51.8% | [7] 39.5% | [8] 28.6% | [20] 23% | [11] 34.4% | [13] 66.2% | [15] 25.1% | [17] 54.3%

O=C/C=C/c1ccco1
inactive: [1] 108% | [2] 88.8% | [3] 98.8% | [4] 99.4% | [5] 119% | [6] 102% | [7] 99.9% | [8] 100% | [9] 102% | [10] 106% | [11] 95.1% | [12] 80.5% | [13] 106% | [14] 95.1% | [15] 83.7% | [19] 113% | [17] 98.2% | [18] 114%

CCCCOCCOP(=O)(OCCOCCCC)OCCOCCCC
inactive: [1] 115% | [2] 88.3% | [3] 111% | [4] 99% | [5] 100% | [6] 98.5% | [7] 103% | [8] 99.6% | [9] 106% | [10] 101% | [11] 104% | [12] 103% | [13] 98% | [14] 106% | [15] 103% | [16] 93.7% | [17] 91.7% | [18] 117%

CC12CCC3C4CCC(=O)C=C4CCC3C1CC1CC(=O)OC12 (stereo not given)
inactive: [1] 112% | [2] 95.5% | [3] 103% | [4] 97.6% | [5] 110% | [6] 98% | [7] 103% | [8] 101% | [20] 80.7% | [9] 104% | [11] 90.9% | [12] 92.3% | [13] 94.6% | [15] 87.1% | [19] 99.2% | [16] 97.2% | [17] 90.7% | [18] 108%

CCCC[C@H]1C(=O)O[C@H](C)[C@H](NC(=O)c2cccc(NC=O)c2O)C(=O)O[C@@H](C)[C@@H]1OC(=O)CC(C)C
active: [5] 6.91% | [7] 9.04% | [19] -5.18%
inactive: [1] 85.9% | [2] 26.4% | [3] 44% | [4] 58.7% | [6] 46.6% | [8] 39.3% | [20] 42.8% | [10] 39.9% | [11] 49.5% | [12] 56.8% | [13] 44.4% | [14] 42.9% | [16] 34% | [17] 32.9% | [18] 83.9%

CC1=C(C)C(=O)O[C@@H]([C@](C)(O)[C@]2(O)CC[C@@]3(O)[C@@H]4C[C@H]5O[C@]56CC=CC(=O)[C@]6(C)[C@H]4CC[C@]23C)C1
inactive: [4] 30.3% | [9] 11.3% | [13] 30.8% | [15] 11.2%
active: [1] 7.11% | [2] 3.63% | [3] -4.58% | [6] -22.6% | [7] 4.3% | [8] -10.1% | [20] 6.11% | [10] -1.03% | [11] 1.74% | [12] -11.3% | [19] -15.6% | [16] -5.31% | [17] -54.7% | [18] 1.96%

NC(=O)c1c(Br)c(Br)c(Br)c(Br)c1C(=O)O (tested in a mixture with another compound)
inactive: [1] 112% and 108% | [2] 80.6% and 79.6% | [3] 102% and 91.1% | [4] 87.5% and 94.2% | [5] 106% and 112% | [6] 97.7% and 100% | [8] 97.2% and 98.4% | [20] 98.7% and 105% | [9] 97.1% and 107% | [10] 92.8% and 106% | [11] 106% and 103% | [12] 115% and 95.8% | [13] 96.6% and 104% | [14] 95.4% and 96.2% | [15] 90.8% and 86.6% | [16] 83.7% and 104% | [17] 31.8% and 101% | [18] 110% and 108%

O=[N+]([O-])c1c(Cl)cc(Cl)c([N+](=O)[O-])c1Cl
inactive: [1] 81.3% | [2] 103% | [3] 175% | [4] 110% | [5] 131% | [6] 96% | [8] 110% | [20] 62.9% | [9] 97.2% | [10] 85.9% | [11] 100% | [13] 113% | [19] 101% | [16] 108% | [17] 33.6%

N#CCc1ccc(CC#N)cc1
inactive: [1] 116% | [2] 95.5% | [3] 118% | [4] 96.7% | [5] 106% | [6] 105% | [7] 100% | [20] 89% | [9] 98.1% | [10] 96.5% | [11] 92.4% | [12] 101% | [13] 93.2% | [14] 93.6% | [15] 91.2% | [19] 101% | [16] 92.3% | [17] 101% | [18] 101%
